A selection: hits, their analogues and other compounds. The true share with any hit is near 7.3%.
FMDV antiviral: foot and mouth disease virus antiviral activity; AID 1159524; 410,000 compounds, 1.2% hits; Potency, µM (series often up to 57.9 µM), hits mostly inhibitors; FMDV antiviral cell-based qHTS; calls by dose curve; tested in HEK293T cells; further: read-out not given here; nearly all actives have a fitted effect of over 45% in size
AmpC inh no detg: blocks E. coli AmpC beta-lactamase in detergent-free assay. P00811. AmpC nitrocefin hydrolysis, absorbance 480 nm, 0.0001% Triton. Potency, µM (titrated, usually from 57.1 µM), usual class: inhibitors. 330,000 compounds, 0.52% hits. AID 485341; further: nearly all actives have a fitted effect of over 20% in size
Target sequence (P00811 whole entry, looked up): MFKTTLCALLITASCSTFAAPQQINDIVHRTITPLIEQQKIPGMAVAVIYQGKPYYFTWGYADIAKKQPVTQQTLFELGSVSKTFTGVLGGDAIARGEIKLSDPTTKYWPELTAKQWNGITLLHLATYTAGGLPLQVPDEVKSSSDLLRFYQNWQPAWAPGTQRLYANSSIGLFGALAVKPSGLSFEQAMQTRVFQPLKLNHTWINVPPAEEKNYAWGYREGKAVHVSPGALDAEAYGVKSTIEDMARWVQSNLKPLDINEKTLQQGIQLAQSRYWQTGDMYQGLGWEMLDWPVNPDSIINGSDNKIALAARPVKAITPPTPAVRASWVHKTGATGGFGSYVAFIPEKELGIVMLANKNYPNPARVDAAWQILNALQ
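20 mM phosphate pH 7.0 + 0.01% (detergent screen) or 0.0001% Triton X-100; 5.3 nM AmpC reagent; cpd preinc 15 min RT; nitrocefin (800 uM stock) to start; A480 q20 s × 4 min; Activity was normalised to no-enzyme and no-compound control wells.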
AmpC detergent: AmpC beta-lactamase inhibition with detergent present | P00811 | Potency, µM (doses to about 114 µM), actives largely listed as inhibitors | AmpC hydrolysis of nitrocefin, absorbance 480 nm, 0.01% Triton | AID 485294 | 370,000 compounds, 0.041% hits; further: nearly all actives have a fitted effect of over 25% in size
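AmpC (5.3 nM in the dispensed reagent) in 20 mM phosphate pH 7.0 with 0.01% (detergent screen) or 0.0001% Triton X-100 was preincubated with compounds for 15 min at room temperature. Nitrocefin was then added from an 800 uM solution, and hydrolysis was followed at 480 nm.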
HCMV antiviral: human cytomegalovirus inhibition; HFF cells, HCMV-luciferase reporter, 72 h; stronger effect = lower value; activity change, negative = inhibition, % at 57.5 µM; 410,000 compounds, 4.5% hits; AID 1259415; in the data active means activity change below about -60%; inconclusive means no clear call, values can overlap the other calls; inactive means above about -39%
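Two-dose cell screen: HFF monolayers treated with compounds and infected with luciferase-expressing HCMV at 1 PFU/cell, 72 h at 37C, then lysed for luciferase measurement.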
HCV inh: inhibitors of hepatitis C virus infection. Huh7.5.1 HCVcc-Cre infection, luciferase reporter, 44 h. Potency, µM (top dose mostly 41.8 µM), hits mostly inhibitors. 340,000 compounds, 3.4% hits. AID 651820
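After 44 h co-culture of compound, cells and HCVcc-Cre (~0.5 moi), substrate is added for 15 min at room temperature and luciferase measured over 15 sec. Cells were seeded at 1,000/well and pre-cultured 4 h.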
Large screens that a line does not name were inactive; ! = not confirmed by another sample. Unless noted, the call rests on the fitted dose curve; in most records, active means well fitted curve in the direction sought with a large enough effect; inconclusive means small, poorly fitted or top-dose-only effect, or another doubt; inactive means no such curve, though single readings can be large; an effect the other way counts as inactive or inconclusive.

Cc1ccc(CCNC(=O)C(C)n2nc(C)c3c(C)n(-c4ccc(C)cc4)nc3c2=O)cc1 (stereo unspecified)	FMDV antiviral 11µM, AmpC detergent inconclusive, HCMV antiviral -62 (no result: AmpC inh no detg, HCV inh)
Cc1nc2c(Cl)cc(Cl)cc2[nH]1	AmpC detergent inconclusive, HCMV antiviral -65.5, HCV inh inconclusive
C/C(=N\Nc1nc(C)cc(-c2ccccc2)n1)c1ccc(F)cc1	AmpC detergent inconclusive, HCV inh inconclusive
O=C(N/N=C/c1cn(-c2cccs2)nc1-c1ccccc1)c1ccccc1Br	AmpC detergent inconclusive, HCV inh 7.08µM
Cc1cc(C(=O)N2CCCC(C)(C(=O)NS(=O)(=O)C3CC3)C2)n(C(C)(C)C)n1 (stereo unspecified)	none (no result: AmpC inh no detg, AmpC detergent, HCV inh)
O=C(OCc1nnc(-c2ccccc2)o1)c1cn(-c2ccccc2)nc1-c1ccccc1	AmpC detergent inconclusive, HCV inh 11µM
CCCn1nc(C(=O)NNC(=O)c2ccc(C)c(C)c2)c2ccccc2c1=O	none (no result: AmpC detergent)
CCCc1cc(C(=O)N/N=C/c2ccc(CC)s2)c2ccccc2n1	FMDV antiviral inconclusive, AmpC inh no detg inconclusive, HCV inh inconclusive
Cc1ccccc1Nc1c(-c2ccccc2O)nc2sccn12	HCMV antiviral -64 (no result: AmpC inh no detg, HCV inh)
CCCCn1nnnc1SCC(=O)NC1CCCCC1	HCMV antiviral -99
Clc1ccccc1CSc1nnc(/C=C/c2ccccc2)o1	none
COC(=O)CNC(=O)C1CC(=O)N(CCc2ccc(F)cc2)C1 (stereo unspecified)	none
C(=Cc1c[nH]c2ccccc12)c1ccc2ccccc2n1	FMDV antiviral inconclusive, HCMV antiviral -92, HCV inh 5.6µM (no result: AmpC inh no detg, AmpC detergent)
COc1cccc(-c2nc(CS(=O)(=O)CC(=O)Nc3ccccc3Cl)c(C)o2)c1	AmpC detergent inconclusive, HCV inh 12.6µM
COc1ccc(-c2nc3cnc(N4CCNCC4)nc3n(C)c2=O)cc1	none (no result: AmpC inh no detg, AmpC detergent, HCMV antiviral, HCV inh)
CN(CCCC(=O)Nc1ccccc1F)S(=O)(=O)c1ccc(F)cc1	HCMV antiviral -61
CCc1nnc2c3cnn(-c4ccccc4)c3ncn12	none
Cc1ccc(-n2ncc(C(=O)NCc3ccc4c(c3)OCO4)c2C2CCN(C(=O)OC(C)(C)C)CC2)c(C)c1	HCMV antiviral inconclusive (no result: AmpC inh no detg, HCV inh)
O=C(NCCCn1ccnc1)c1ccc(N2CCCCCC2)c([N+](=O)[O-])c1	HCMV antiviral -60.9
Cc1cc(N2CCCC2)nc(-c2ccccc2O)n1	HCMV antiviral -101.9, HCV inh 3.16µM
CCc1sc(C(=O)Nc2ccc(OC)c(S(=O)(=O)N3CCOCC3)c2)cc1C	FMDV antiviral inconclusive, HCMV antiviral inconclusive, HCV inh inconclusive (no result: AmpC detergent)
Nc1nc(Nc2ccccc2F)sc1C(=O)c1ccccc1	HCV inh inconclusive
N#C/C(=C\c1c(Cl)cccc1Cl)c1nc2ccccc2[nH]1	AmpC inh no detg 11.2µM, HCMV antiviral -69.6
N#Cc1ccc(C(=O)Nc2cc(-c3ccccc3)nn2-c2ccccc2)cc1	AmpC detergent inconclusive, HCV inh 10µM
O=S(=O)(c1ccc(Br)cc1)N1CCN=C1SCc1cccnc1	HCMV antiviral -69
O=C(NC(Cc1cn(Cc2ccccc2)cn1)C(=O)O)OCC1c2ccccc2-c2ccccc21 (stereo unspecified)	none (no result: AmpC inh no detg, AmpC detergent, HCMV antiviral, HCV inh)
COc1ccc2c([N+](=O)[O-])c(C)[nH]c2c1	none (no result: FMDV antiviral, AmpC inh no detg, AmpC detergent, HCV inh)
NC(=O)CC(NC(=O)Cc1cccc2ccccc12)c1ccc(NC2CCCCCCC2)c([N+](=O)[O-])c1 (stereo unspecified)	HCMV antiviral -62
Cc1ccc(NC(=O)c2nc(S(=O)(=O)Cc3ccc(F)cc3)ncc2Cl)cc1C	FMDV antiviral 28µM, HCMV antiviral -98 (no result: AmpC inh no detg, HCV inh)
CCCCCCc1cc2cc(C(=O)Nc3cccc(OC)c3)c(=O)oc2cc1O	FMDV antiviral inconclusive, HCMV antiviral -87.9, HCV inh inconclusive
Cc1cc(C)c2nc(C)cc(N/N=C/c3ccc(O)cc3)c2c1	AmpC detergent inconclusive, HCMV antiviral -99.9, HCV inh 11.2µM
CCN(CC)c1ccc(NC(=O)CSc2nnc3nc(C)cc(C)n23)cc1	HCMV antiviral -107.0
CC(C)Cn1c(N)c(C(=O)COC(=O)c2ccc(O)cc2)c(=O)n(C)c1=O	HCV inh inconclusive
CCC(c1nnnn1CS(=O)(=O)c1ccc(C)cc1)N1CCN(c2nc3ccccc3s2)CC1 (stereo unspecified)	HCMV antiviral -64, HCV inh inconclusive (no result: FMDV antiviral)
CC(=NNC(=S)N1CCC1)c1ccccn1	HCMV antiviral -101.1, HCV inh 1.26µM (no result: AmpC inh no detg, AmpC detergent)
COc1cc(OC)cc(-c2nnc(SCC(=O)c3ccc([N+](=O)[O-])cc3)o2)c1	none (no result: AmpC inh no detg, HCV inh)
Cc1cc(Nc2cccc(C(F)(F)F)c2)ncn1	none (no result: AmpC inh no detg, HCV inh)
CC1CCCCN1CCCNC(=O)Cn1ncc2c3ccccc3n(Cc3ccccc3F)c2c1=O (stereo unspecified)	HCMV antiviral -74 (no result: AmpC inh no detg, HCV inh)
Cc1ccc(CN(C)C[C@H]2OCc3cnnn3CCCC(=O)N([C@H](C)CO)C[C@@H]2C)cc1	none (no result: FMDV antiviral, AmpC inh no detg, AmpC detergent, HCV inh)
CC(=O)Nc1ccc(NC(=O)c2nc(S(=O)(=O)Cc3ccc(F)cc3)ncc2Cl)cc1	FMDV antiviral 32µM, AmpC detergent inconclusive, HCMV antiviral -100 (no result: AmpC inh no detg, HCV inh)
CCc1ccc2nc(SCC(=O)N3CC(=O)Nc4ccccc43)c(C#N)cc2c1	HCV inh 4.5µM
O=C(NC1=NCCS1)c1ccccc1Cl	AmpC detergent inconclusive
C/C(=N\N1C(=O)c2ccccc2NC1c1ccccc1)c1ccccc1O (stereo unspecified)	HCMV antiviral -92, HCV inh inconclusive
COc1cc(C(=O)NCc2ccccc2Cl)ccc1OCC(=O)N1CCOCC1	none (no result: AmpC inh no detg, AmpC detergent)
Cc1ccc(C(C)C)c(OCCCN2C(=O)NC(C)(C)C2=O)c1	AmpC detergent inconclusive
O=C(O)C(c1ccccc1)C(c1ccccc1)c1ccccc1 (stereo unspecified)	none
O=[N+]([O-])c1ccc(Sc2cccc3cccnc23)c([N+](=O)[O-])c1	FMDV antiviral inconclusive, HCMV antiviral -106
Cc1cc(N2CCN(c3ccc(F)cc3)CC2)nc(-c2ccccc2)n1	HCMV antiviral inconclusive, HCV inh 10µM
Cc1ccc2nc(-c3ccc(C#N)cc3)c(Cc3ccccc3C(F)(F)F)n2c1	none (no result: AmpC inh no detg, AmpC detergent, HCV inh)
COc1cc(OC)cc(C(=O)Nc2c(C)nn(-c3ccccc3)c2C)c1	none
CC1CC1C(=O)OCc1cc(=O)n2cc(Br)ccc2n1 (stereo unspecified)	AmpC detergent inconclusive, HCMV antiviral -83
CN(C)c1ccc(/C=C/c2nc3ccccc3s2)cc1	FMDV antiviral 5µM, HCMV antiviral -92
Cn1c(-c2ccc(S(=O)(=O)N3CCCC3)cc2)csc1=Nc1ccc(Cl)c(Cl)c1	HCMV antiviral -62 (no result: AmpC inh no detg, HCV inh)
C1CCC(C(CC2CCCCN2)C2CCCCC2)CC1 (stereo unspecified)	HCMV antiviral -99!, HCV inh inconclusive
Cc1ccc(-c2cc(NC(=O)Cc3c(C)[nH]c4ccccc34)ccc2Nc2cccnc2)cc1	none (no result: FMDV antiviral, AmpC inh no detg, AmpC detergent, HCV inh)
COc1ccc(N(CC2CO2)S(=O)(=O)c2ccccc2)cc1 (stereo unspecified)	HCMV antiviral -62
CCN(CC(O)CON=C1c2ccccc2-c2ccccc21)S(=O)(=O)c1ccc(C)cc1 (stereo unspecified)	FMDV antiviral inconclusive, HCV inh inconclusive
CC(=NNC(=S)N1CCCC1)c1ccccn1	HCMV antiviral -98.9 (no result: AmpC inh no detg, AmpC detergent, HCV inh)
COCCCN1CN=C(NS(=O)(=O)c2ccc(NC(C)=O)cc2)NC1	none (no result: AmpC inh no detg, HCV inh)

Bioassay records: PubChem BioAssay, National Center for Advancing Translational Sciences (NCATS)
